Reference: PubChem BioAssay (EPA / NIEHS)
Several values for one entry are separate records, joined by “and”; a condition that tells them apart may be missing. Equal values may be shown once. Activity calls are given as the source filed them. How the source made its calls: active means hit-call score of the fitted dose curve at least 0.9, where 1 is the maximum; inactive means score below 0.9.

Read-out: TIMP metallopeptidase inhibitor 1 (TIMP1), TIMP1 (gene 7076)
Experiment: BSK_hDFCGF_TIMP1: BioMAP Diversity Plus: hDFCGF Assay for TIMP metallopeptidase inhibitor 1 (TIMP1) Biomarker Activity (AID 2283062)
Conditions: primary human foreskin fibroblasts; actives raise or lower the signal
Protocol: BSK_hDFCGF is a cell-based, multiplexed-readout assay that uses foreskin fibroblast, a human skin primary cell, with measurements taken at 24 hours after chemical dosing in a 96-well plate.BSK_hDFCGF_TIMP1 is an assay component measured in the BSK_hDFCGF assay. It measures TIMP-1 antibody related to regulation of gene expression using ELISA technology.Data from the assay component BSK_hDFCGF_TIMP1 was analyzed into 1 assay endpoint. This assay endpoint, BSK_hDFCGF_TIMP1, was analyzed with bidirectional fitting relative to DMSO as the negative control and baseline of activity. Using a type of binding reporter, gain or loss-of-signal activity can be used to understand changes in the signaling as they relate to the gene TIMP1. Furthermore, this assay endpoint can be referred to as a primary readout, because this assay has produced multiple assay endpoints where this one serves a signaling function. To generalize the intended target to other relatable targets, this assay endpoint is annotated to the protease inhibitor intended target family, where the subfamily is metalloproteinase inhibitor.
The levels of cell surface (or secreted, indicated by the prefix "s") biomarker endpoints were measured by ELISA. Overt cytotoxicity to cells in confluent adherent cultures (all systems other than the BT system) was assessed by measuring total protein levels using sulforhodamine B (SRB) staining in parallel cultures at the time of biomarker measurements, indicated as SRB endpoints. For proliferation assays for adherent cell types, individual cell types are cultured at sub-confluence and relative cell numbers quantified by SRB staining at time points optimized for each system (48 h: 3C and CASM3C systems; 72 h: BT and HDF3CGF systems; 96 h: SAg system). SRB was performed by staining cells with 0.1% SRB after fixation with 10% TCA and reading wells at 560 nm.Viability and proliferation of PBMC (T cells) was quantified by Alamar Blue reduction for the SAg and BT systems. For PBMC viability (referred to as PBMC Cytotoxicity within the assay endpoint names), cells were plated (75,000/well in a 96-well plate) and then chemical samples added for 1 h before addition of activators, SEB and TSST-1 (20 ng/mL final concentration each). Cells were incubated for 90 h. Then, Alamar Blue (20 uL/well) (Invitrogen, Cat DAL1100) was added for 6 h, and the plates were read with a fluorescence microplate reader at 546/580 nm (excitation/emission). For PBMC proliferation, cells were plated and activated as above but incubated for only 16 h prior to addition of Alamar Blue. Plates were read after 6 h.

| SMILES | outcome | AC50 |
| --- | --- | --- |
| COC(=O)c1cccc(C)c1S(=O)(=O)NC(=O)Nc1nc(OCC(F)(F)F)nc(N(C)C)n1 | inactive |  |
| CCOC(=O)COc1cc(-n2ncc(C(F)(F)F)c(C)c2=O)c(F)cc1Cl | inactive |  |
| O=C(c1ccc(O)cc1O)c1ccc(O)cc1O | inactive |  |
| CC(=O)S[C@@H]1CC2=CC(=O)CC[C@]2(C)[C@H]2CC[C@@]3(C)[C@@H](CC[C@@]34CCC(=O)O4)[C@H]12 | inactive |  |
| COC(=O)CSc1cc(N=c2sc(=O)n3n2CCCC3)c(F)cc1Cl | inactive |  |
| CCC(C)OC(=O)N1CCCCC1CCO (stereo not given) | inactive |  |
| CCOC(=O)C(C)Oc1ccc(Oc2cnc3cc(Cl)ccc3n2)cc1 (stereo not given) | inactive |  |
| COC(=O)c1ccc(I)cc1S(=O)(=O)NC(=O)Nc1nc(C)nc(OC)n1 | inactive |  |
| CCCCOC(=O)C(C)Oc1ccc(Oc2ccc(C(F)(F)F)cn2)cc1 (stereo not given) | inactive |  |
| CCOC(=O)NCCOc1ccc(Oc2ccccc2)cc1 | inactive |  |
| COCCO | inactive |  |
| CCCOC(=O)c1ccc(C(=O)OCCC)nc1 | inactive |  |
| CCN(CC)C(=O)c1cccc(C)c1 | inactive |  |
| CCN(Cc1c(F)cccc1Cl)c1c([N+](=O)[O-])cc(C(F)(F)F)cc1[N+](=O)[O-] | inactive |  |
| CCCCC(CC)COC(=O)c1ccccc1C(=O)O (stereo not given) | inactive |  |
| C=CCOC(Cn1ccnc1)c1ccc(Cl)cc1Cl (stereo not given) |  | 30 µM (active) |
| C#C[C@]1(O)CC[C@H]2[C@@H]3CCC4=CC(=O)CC[C@@H]4[C@H]3CC[C@@]21CC | inactive |  |
| CCCCCOC(=O)COc1cc(N2C(=O)C3=C(CCCC3)C2=O)c(F)cc1Cl | inactive |  |
| c1ccc2[nH]c(-c3cscn3)nc2c1 | inactive |  |
| C#CCOC(=O)[C@@H](C)Oc1ccc(Oc2ncc(Cl)cc2F)cc1 | inactive |  |

| SMILES | outcome | AC50 |
| --- | --- | --- |
| COC(=O)c1ccccc1S(=O)(=O)NC(=O)Nc1nc(OC(F)F)cc(OC(F)F)n1 | inactive |  |
| OB(O)O | inactive |  |
| CC(C)(C)[C@@H](O)[C@@H](Cc1ccc(Cl)cc1)n1cncn1 | inactive |  |
| COC(=O)c1ccccc1C(=O)O |  | 6.58 µM (active) |
| CCOC(=O)[C@H](C)Oc1ccc(Oc2nc3ccc(Cl)cc3o2)cc1 | inactive |  |
| CCCN(CCC)c1c([N+](=O)[O-])cc(C(F)(F)F)c(N)c1[N+](=O)[O-] |  | 30.2 µM (active) |
| N#CSCSc1nc2ccccc2s1 |  | 1.63 µM (active) and 148 nM (active) |
| S=C(S)NCCNC(=S)S.[Mn+2].[S-]C([S-])=NCCN=C([S-])[S-].[Zn+2] | inactive |  |
| CCNc1nc(N)nc(Cl)n1 | inactive |  |
| CCCCOCCOCCOCc1cc2c(cc1CCC)OCO2 | inactive |  |
| C[C@]12C[C@H](O)[C@H]3[C@@H](CCC4=CC(=O)CC[C@@]43C)[C@@H]1CC[C@@H]2C(=O)CO | inactive |  |
| CC(C)(c1ccc(O)cc1)c1ccc(O)cc1 | inactive |  |
| CC(=O)[C@H]1CC[C@H]2[C@@H]3CCC4=CC(=O)CC[C@]4(C)[C@H]3CC[C@]12C | inactive |  |
| O=C(O)c1ccccc1 | inactive |  |
| CCC(O)=C1C(=O)CC(C(=O)O)CC1=O (stereo not given) | inactive |  |
| C[C@]12CC[C@@H]3c4ccc(O)cc4C[C@@H](CCCCCCCCCS(=O)CCCC(F)(F)C(F)(F)F)[C@H]3[C@@H]1CC[C@@H]2O (stereo not given in full) | inactive |  |
| O=C(c1ccccc1)C1CCCCC1 | inactive |  |
| CCOC(=O)C(C)Oc1ccc(Oc2nc3ccc(Cl)cc3o2)cc1 (stereo not given) | inactive |  |
| CCCCOC(=O)[C@@H](C)Oc1ccc(Oc2ccc(C(F)(F)F)cn2)cc1 | inactive |  |
| COc1nc(C)nc(NC(=O)NS(=O)(=O)c2ccccc2OCCCl)n1 | inactive |  |
